# From PubChem BioAssay
# Compounds with a hit are over-represented: about 0.71% of the library has one in this group of screens.
# H9c2 TAG inh: triacylglycerol accumulation inhibition; AID 651582; hit rate 0.66% among 230,000; inhibition, % at 12.5 µM; H9c2 cells, Nile Red lipid (TAG) fluorescence; cells loaded with 200 µM oleic acid;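 active means pattern-corrected inhibition of lipid staining of at least 50% with the nuclear-stain viability signal not falling by more than 50%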;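 further: 0% = DMSO wells and 100% = triacsin C control wells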
# beta cell repl: MIN6 beta-cell proliferation induction | AID 2380 | MIN6 cells proliferation, ATPlite luminescence, 48 h; cells starved in 0.2% serum; 100% = growth in 10% serum | hit rate 0.29% among 330,000 | proliferation, % at 10 µM;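 active means compounds whose signal lies at least 3.5 SD above the mean of all wells on their plate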;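 further: 0% = DMSO-treated cells in low-serum medium and 100% = 10% serum control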
# iPSC survival up: increases survival of single human iPS cells; hiPSC single-cell survival, ATPlite luminescence; 100% = ROCK inhibitor wells, 0% = DMSO; survival enhancement, % at 20 µM; hit rate 0.044% among 360,000; in the data active means survival enhancement above about 18%;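 further: cells exposed to compounds for 16 hours before the ATP read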
# An asterisk follows results filed as active; . = no result shown; ! = not active in a repeat.
SMILES,H9c2 TAG inh,beta cell repl,iPSC survival up
O=C(O)c1cc(C(=O)C2CC2)c[nH]1,.,-3.7,23.2*
COc1ccc(N2C(=S)N(C(=O)c3ccccc3)C(=Nc3ccccc3)C2=Nc2ccccc2)cc1,.,-4.9,-3.1
CCN(CC)C(=O)C1=C(C)N(CCC2=CCCCC2)C(=O)C(CC(=O)NC(c2ccccc2)c2ccccc2)C1 (stereo unspecified),6.8,.,-2.0
CCN(CC)C1CCN(C(=O)c2ccc(OC3CCN(C(=O)CCOC)CC3)cc2)C1 (stereo unspecified),-0.4,.,9.1
CNC(=O)OCc1nc(SC2CCCCO2)n(C)c1COC(=O)NC (stereo unspecified),.,.,1.4
Cc1ccc(S(=O)(=O)NC(=O)Nc2ccc(N(C)C)cc2)cc1,59.6*,-4.8,-0.3
CCOC(=O)C1(C)CCN1C(=O)c1ccc(SC(F)(F)F)cc1 (stereo unspecified),-22.6,.,3.1
CCCCOCCCNC(=O)C[C@@H]1C[C@@]2(C(=O)OCC)CCC=C2N(Cc2cccc3ccccc23)C1=O,.,.,0.9
CCCCOCCCNC(=O)C[C@@H]1C[C@@]2(C(=O)OCC)CCCC=C2N(Cc2ccc3c(c2)OCO3)C1=O,.,.,0.6
COc1ccc(C2NCCc3c2[nH]c2ccccc32)cc1COc1ccc(F)cc1 (stereo unspecified),114.8*,-6.0,-5.3
COc1ccc(-c2csc(NC(=O)CN3C(=O)C4CC=CCC4C3=O)n2)cc1 (stereo unspecified),36.2,-2.7,-0.6
CN(C)CCCN(C(=O)CCc1ccccc1)c1nc2ccc(Br)cc2s1,98.2*,-5.8,-0.7
Cc1ccsc1C(=O)OCC(=O)Nc1sccc1C(N)=O,-27.5,-2.1,20.3*
O=c1c2c(-c3ccccc3)csc2nc2c3ccccc3c(NCCN3CCOCC3)nn12,100.5*,.,-1.2
COC1=CC(C)C2CC3OC(O)CC4C(C)=C(OC)C(=O)C(C2(C)C1=O)C34C (stereo unspecified),.,.,-2.0
Cc1cc(C)c2nc(N3CCN(C)CC3)c(C#N)cc2c1,8.9,-3.0,21.2*
COc1ccc(NC(=O)N(C)[C@H]2C[C@H]3c4[nH]c5ccc(-c6ccc(OC)cc6)cc5c4CCN3C[C@H]2[C@H](C)O)cc1,33.7,.,-2.6
Cc1ccc(N2C(=S)NC3c4cc(Cl)ccc4OC2(C)C3C(=O)N(C)C)cc1 (stereo unspecified),6.4,10.2*,0.1
CCn1c2ccccc2c2cc(NC(=O)N3CCCCC3)ccc21,4.0,.,0.2
COc1cccc(-c2cccc3c2NC(=O)C3(C)Cc2cccc(F)c2)c1 (stereo unspecified),-15.3,.,1.8
COC(=O)C1=C(C)N(Cc2ccccc2)C(=NCC(C)C)N[C@H]1c1ccccc1,.,-8.7,.
O=C(CC1CCCC1)N1CCN(S(=O)(=O)c2c(F)cccc2F)CC1,-21.6,.,-1.9
Cc1ccc(N(CC(=O)NCc2ccccn2)S(=O)(=O)c2ccccc2)cc1Cl,0.3,-2.9,0.1
CC1(C(=O)NS(=O)(=O)c2cccc(F)c2)CCN1C(=O)CCc1ccccc1 (stereo unspecified),11.1,.,-0.6
COc1cc(/C=C2/SC(=Nc3ccc(O)cc3)NC2=O)ccc1O,58.7*,-3.2,-0.8
SMILES,H9c2 TAG inh,beta cell repl,iPSC survival up
COc1ccc(F)cc1-c1cc(NC=O)c2ncc(-c3cccc(C(F)(F)F)c3)n2c1,29.0,.,-1.3
O=C1NC[C@@H](CCCCN2C[C@H](Cc3ccccc3)N(CCc3ccc(O)cc3)C(=O)C2=O)N(Cc2ccccc2)C1=O,.,.,0.3
Cc1ccc(F)c(S(=O)(=O)NC(=O)C2(C)CCN2C(=O)C/C=C/c2ccccc2)c1 (stereo unspecified),4.9,.,0.0
CCCCN(C(=O)c1ccccc1Cl)C(CC(C)C)c1nc2ccccc2[nH]1 (stereo unspecified),.,.,-0.7
Cc1onc(-c2ccccc2Cl)c1C(O)c1ccc(F)cc1 (stereo unspecified),.,-0.6,-0.3
COc1cc(/C=C2\SC(=Nc3ccccc3OC)NC2=O)ccc1O,.,-4.7,-0.4
COc1ccc(C(C)(NC(C)=O)c2nc(-c3cccc(F)c3)cs2)cc1 (stereo unspecified),-15.6,.,-2.0
CSC1=NC=C(C#N)C2=NC(c3ccc(Cl)cc3)NN12 (stereo unspecified),.,.,1.6
CCC(C)(C)c1ccc(OCCCC[n+]2ccccc2)c(C(C)(C)CC)c1,52.1*,-6.1,-4.0
CC1(Cc2ccc3ccccc3n2)C(=O)Nc2ccc(OC(F)(F)F)cc21 (stereo unspecified),-12.4,.,1.0
COC(=O)[C@]12CCCCC=C1N(Cc1cccc3ccccc13)C(=O)[C@H](CC(=O)NCC1CCCCC1)C2,.,.,-0.5
O=C(O)c1ccc(N/N=C/c2ccc(-c3ccccc3Cl)o2)cc1,67.6*,-2.2,0.0
Cc1ccc(CNS(=O)(=O)c2ccc(-n3cccn3)cc2)cc1,-3.8,.,1.3
Clc1ccc(C2Nc3cccc4cccc(c34)N2)c(Cl)c1,33.8,.,-0.6
N#CC1=C(N)Oc2cc(N)ccc2C1c1cccnc1 (stereo unspecified),.,0.6,-3.4
COc1cc(C#Cc2c(-c3cncn3C)n(C)c3ccc(-c4ccc(OC)nc4)cc23)cc(OC)c1,103.1*,-7.4,-2.2
O=S(=O)(c1ccc(S(=O)(=O)N(Cc2ccccc2)Cc2ccco2)cc1)N1CCCC1,.,-2.9,-3.1
C[C@@H]1CN([C@H](C)CO)C(=O)CCCn2cc(nn2)CO[C@H]1CN(C)S(=O)(=O)c1ccc2ccccc2c1,0.8,.,2.3
CP(C)(=O)CCP(=O)(c1ccccc1)c1ccccc1,.,0.0,0.3
Cc1cc(Br)ccc1NC(=O)CNC(=O)Cn1ncc(Cl)c(Cl)c1=O,55.9*,-6.1,-1.8
CCCNC(=O)c1ccccc1NC(=O)COc1cccc2c1OC(C)(C)C2,-5.5,4.9,0.1
CC1(c2nnnn2Cc2ccccc2)CCC(=O)N1c1ccc(N2CCOCC2)cc1 (stereo unspecified),.,.,-0.1
COc1ccccc1N(CC(O)CN1CCCC1)S(=O)(=O)c1ccccc1 (stereo unspecified),.,0.0,-0.6
CS(=O)(=O)c1sc(C#N)c2c1C(=O)CC(c1ccccc1)C2 (stereo unspecified),92.6*,-4.3,2.5
CC1=C/C(=N\NC(=S)Nc2cccnc2)CC(C)(C)C1,53.3*,.,2.7
SMILES,H9c2 TAG inh,beta cell repl,iPSC survival up
O=[N+]([O-])c1ccc(N2CCCC2)c([N+](=O)[O-])c1,9.7,.,2.9
CCC[C@H]1CN(Cc2cccnc2)C(=O)[C@@H]1CC(=O)Nc1ccc(Br)cc1,-3.8,.,-2.5
CCOC(=O)c1ccc(NC(=O)Cn2ncc(Cl)c(Cl)c2=O)cc1,54.6*,-5.8,-3.9
COc1ccc(C(O)c2ncc(-c3ccc4ccccc4c3)[nH]2)cc1 (stereo unspecified),-27.9,.,-2.4
O=C(Nc1ccccc1)c1cc(C2CCCCN2C(=O)OCCF)on1 (stereo unspecified),4.5,.,-1.9
CCN(CC)c1ccc(-c2nn3c(-c4n[nH]c5c4CCC5)nnc3s2)cc1,57.2*,-3.9,-1.3
Cc1ccc(C(=O)OCn2ncc(Cl)c(Cl)c2=O)cc1,.,-6.1,17.1
CCc1noc(C)c1C(=O)N1CCN(S(=O)(=O)c2cc(C)ccc2C)CC1,10.6,5.3,1.0
CCN(CC)CCCN(C(=O)c1ccc(Br)cc1)c1nc(-c2ccc(OC)cc2)cs1,39.5,-4.9,0.2
O=C1C(NS(=O)(=O)c2cccs2)=C(N2CCN(c3cccc(Cl)c3)CC2)C(=O)c2ccccc21,50.4*,-4.9,1.7
